From PubChem BioAssay (NCI)
This is part of a sample that, as a whole, favours compounds with a hit. Of some 83,000 tested, about 20% had one in any assay.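 Growth was measured after 48 h exposure to one concentration of compound in 96-well plates. Values under 10 count as active.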 A number with no mark means an inactive call. Activity calls are given as the source filed them.

Columns and labels:
Assay in all cases: NCI-60 one-dose screen, 48 h (100 = growth as untreated, 0 = no growth, -100 = all killed)
Details in all cases: 10 µM unless noted
SK-MEL-2 melanoma = test system: SK-MEL-2 melanoma
EKVX NSCLC = test system: EKVX NSCLC
SN12C renal = test system: SN12C renal
UO-31 renal = test system: UO-31 renal
TK-10 renal = test system: TK-10 renal
ACHN renal = test system: ACHN renal
A498 renal = test system: A498 renal
MOLT-4 leukemia = test system: MOLT-4 leukemia
CCRF-CEM leukemia = test system: CCRF-CEM leukemia

Row | SMILES | growth (SK-MEL-2 melanoma) | growth (EKVX NSCLC) | growth (SN12C renal) | growth (UO-31 renal) | growth (TK-10 renal) | growth (ACHN renal) | growth (A498 renal) | growth (MOLT-4 leukemia) | growth (CCRF-CEM leukemia)
1 | Cn1c(-c2c(N)n(Cc3ccc(C(F)(F)F)cc3)c3nc(C#N)c(C#N)nc23)nc2ccccc21 | 15.4% | 1.13% (active) | 14.4% | -23% (active) | -12.9% (active) | 3.12% (active) | -6.26% (active) | -16.8% (active) | –
2 | C=C(C)[C@@H]1CC[C@]2(C)[C@H](CC=C3[C@@H]4CC(C)(C)CC[C@]4(C(N)=O)CC[C@]32C)[C@@]1(C)CCC#N | -0.287% (active) | 46.1% | -48.1% (active) | 17.6% | 12.7% | 20.8% | 7.55% (active) | 24.1% | 39.8%
3 | Cn1c(=O)c2[nH]c(NN)nc2n(C)c1=O | 105% | 120% | 108% | 90.8% | 107% | 105% | 109% | 96.1% | 92.4%
4 | CCOc1ccccc1-c1cc(-c2cccs2)c(C#N)c(=O)[nH]1 | 98.4% | 97.5% | 83.3% | 68.8% | 110% | 95.6% | 70.2% | 92.9% | –
5 | COCN1CCC2N(COC)CCC3N(COC)CCC1N23 (centres undefined) | 107% | 108% | 89.6% | 107% | 113% | 108% | 113% | – | 104%
6 | COc1ccc2occ(C3=C(c4c[nH]c5ccccc45)C(=O)N(O)C3=O)c2c1 | 102% | 93.1% | 95.9% | 61.9% | 126% | 95.3% | 118% | 102% | –
7 | Cc1ccc(-c2cc3c(cc2O)C2CCCCC2(N2CCOCC2)O3)cc1 (centres undefined) | 101% | 107% | 93.1% | 84.5% | 116% | 112% | 114% | 84.1% | –
8 | C=CCn1c(C)nc2cc(Nc3nc(Cl)nc4ccccc34)ccc21 | 99.5% | 93.7% | 97.3% | 93.8% | 114% | 103% | 55.4% | 78.7% | –
9 | Cc1cc(C(=O)c2ccccc2)c(C)c2c1[nH]c1ccc(Cl)cc12 | 52.1% | 42.8% | 22.1% | 25% | 93.7% | 24.8% | -11.8% (active) | 15.9% | 8.5% (active)
10 | N#CCN1C(=O)C2C3=C(CCCC3)SC2N=C1CN1CCCC1 (centres undefined) | 83.5% | 96% | 100% | 7.35% (active) | 104% | 104% | 100% | 79.9% | –
11 | COc1cccc(-c2nn(-c3ccccc3)cc2-c2ccnc(NCCCNC(=O)Nc3ccc(Cl)c(Cl)c3)c2)c1 | -53.9% (active) | 37.8% | 37.5% | -34.4% (active) | 45.7% | 32.9% | 4.95% (active) | – | 1.35% (active)
12 | O=C(N=c1oc2ccccc2cc1-c1cc2ccccc2[nH]1)c1ccc(Cl)cc1 | 101% | 38.9% | 80.3% | 54.5% | 53.1% | 6.82% (active) | 69.6% | – | 24.7%
